Data on 20 compounds can be found in PubChem BioAssay (NCATS).

Inconclusive results are not listed. Calls of active or inactive are those of the source. The call rests on the fitted dose curve; in most records, active means well fitted curve in the direction sought with a large enough effect; inconclusive means small, poorly fitted or top-dose-only effect, or another doubt; inactive means no such curve, though single readings can be large; an effect the other way counts as inactive or inconclusive. Residues, ends and D or L forms follow the SMILES beside them.

The nature of assay [1]: BET inhibitor-based combinations targeting novel dependencies in MECOM-rearranged (r) AML: MV-4-11 cell line (AID 2202233). Further: nearly all actives have a fitted effect of over 45% in size. An outline of the steps:
(§1)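 Seeding density was 500 cells/well, and drug exposure lasted 48 hr under standard culture conditions. Read-out used CellTiter-Glo reagent with a 15 min room-temperature incubation before luminescence measurement; AUC and Z-AUC summarize the normalized responses.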

Assay [2] can be described thus: BET inhibitor-based combinations targeting novel dependencies in MECOM-rearranged (r) AML: UCSD-AML1 cell line (AID 2202235). Further: nearly all actives have a fitted effect of over 40% in size. The method, boiled down:
as §1

The nature of assay [3]: BET inhibitor-based combinations targeting novel dependencies in MECOM-rearranged (r) AML: AML-191 cell line (AID 2202236; further: nearly all actives have a fitted effect of over 35% in size). An outline of the steps: (§2)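 Readout: CellTiter-Glo luminescence. Exposure: 48 h, 11 concentrations, 500 cells/well. Metric: AUC and within-line Z-AUC after DMSO/empty-well normalization.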
Assay [4] is described as follows: BET inhibitor-based combinations targeting novel dependencies in MECOM-rearranged (r) AML: AML-194 cell line (AID 2202237; further: nearly all actives have a fitted effect of over 40% in size). An outline of the steps:
as §2

The nature of assay [5]: BET inhibitor-based combinations targeting novel dependencies in MECOM-rearranged (r) AML: HNT-34 cell line (AID 2202234). Further: nearly all actives have a fitted effect of over 35% in size. An outline of the steps:
as §1
Potency means the concentration at half of the fitted maximal effect.

With `CC(C)=CCC/C(C)=C/CC/C(C)=C/CSc1ccccc1C(=O)O`, in assay [1], the Potency was 11.8 µM (active). The Potency entry in assay [2], in assay [3] and in assay [4] was “inactive” throughout.
In the case of `Cc1c(-c2ccc(-c3ccccc3F)cc2)nc2ccc(F)cc2c1C(=O)O`, the Potency in assay [1] was 0.209 µM (active); in assay [2], 0.742 µM (active); in assay [4], 0.662 µM (active). The Potency entry in assay [5] is “inactive”.
Turning to `Clc1ccc(C(Cn2ccnc2)OCc2ccsc2Cl)c(Cl)c1` (configuration not stated), the Potency in assay [1] is 23.5 µM (active); in assay [5] it was 18.6 µM (active); in assay [3] it was 23.5 µM (active); in assay [4], 23.5 µM (active).
As for `CS(=O)(=O)c1ccc(-c2cnc(NCc3ccco3)n3cnnc23)cc1`, the Potency entry in assay [1], in assay [5], in assay [2] and in assay [3] was “inactive” each time.
`Cn1cc(-c2cc(Oc3cc(F)c(NC(=O)C4(C(=O)Nc5ccccc5)CC4)cc3F)ccn2)cn1`: the Potency in assay [5] was 5.25 µM (active).
As for `Cc1c(CN2CCN(C(=O)[C@H](C)O)CC2)sc2c(N3CCOCC3)nc(-c3cnc(N)nc3)nc12`, the Potency in assay [1] was 0.525 µM (active); in assay [2] it was 0.0525 µM (active).
As to `CC1=C2C[C@H]3[C@@H](CC[C@@H]4C[C@H](NS(C)(=O)=O)CC[C@@]43C)[C@@H]2CC[C@@]2(C1)O[C@@H]1C[C@H](C)CN[C@H]1[C@H]2C`, the Potency is 16.6 µM (active) in assay [1], 20.9 µM (active) in assay [3] and 23.5 µM (active) in assay [4].
`Cc1c(Cl)cccc1S(=O)(=O)Nc1nc(CCN2CCOCC2=O)cs1`: the Potency entry in assay [1], in assay [5] and in assay [2] was “inactive” throughout.
Regarding `CCCCN(CCCC)CCC(O)c1cc2c(Cl)cc(Cl)cc2c2cc(C(F)(F)F)ccc12` (configuration not stated), the results for the Potency in assay [1], in assay [2] and in assay [4] were 18.6 µM (active), 26.3 µM (active) and 29.5 µM (active), respectively.
For the compound `N[C@@H](CCC(=O)O)C(=O)N[C@@H](Cc1c[nH]c2ccccc12)C(=O)O` (H-Glu-Trp-OH), the Potency result in assay [1], in assay [5], in assay [2] and in assay [4] was “inactive” in each case.
On to `Cc1ccc(-c2ncc(Cl)cc2-c2ccc(S(C)(=O)=O)cc2)cn1`, for which the Potency result in assay [1], in assay [5], in assay [2], in assay [3] and in assay [4] was “inactive” throughout.
Consider `CCC1CCCCN1C(=O)n1ncc(C(O)(c2ccccc2)c2ccccc2)n1` (configuration not stated), for which the results for the Potency in assay [1], in assay [2] and in assay [3] were 14.8 µM (active), 20.9 µM (active) and 14.8 µM (active), respectively.
In the case of `C=C1C[C@H]2C=Nc3cc(OCCCOc4cc5c(cc4OC)C(=O)N4CC(=C)C[C@H]4C=N5)c(OC)cc3C(=O)N2C1`, the Potency result in assay [1] and in assay [2] was “inactive” throughout. For the same compound, the Potency in assay [4] is 0.0015 µM (active).
With `Clc1cc(Cl)cc(CNc2ncncc2-c2ccc3c(c2)OCO3)c1`, in assay [1], the Potency is 23.5 µM (active). Also, the Potency result in assay [2] is “inactive”.
Turning to `CCN1C(=O)N2Cc3cc(OC)cc(OC)c3[C@@H](C)C=C2C12CCN(Cc1cc(C)cc(C)c1)CC2`, in assay [5], the Potency was 23.5 µM (active).
For `O=c1oc2c(C3OCCCO3)c(O)ccc2c2c1CNCC2`, the Potency result in assay [1], in assay [5], in assay [2] and in assay [4] was “inactive” in each case. In addition, the Potency in assay [3] was 18.6 µM (active).
For `CCCN(CCC)C(=O)C1=Cc2ccc(-c3ccc(C(=O)N4CCCC4)cc3)cc2N=C(N)C1`, the Potency in assay [1] was 16.6 µM (active); in assay [5] it was 18.6 µM (active); in assay [3], 18.6 µM (active); in assay [4], 26.3 µM (active). Besides, in assay [2], the Potency result was “inactive”.
With `Cc1ccc(Nc2cc(N[C@@H]3CCCC[C@@H]3N)nnc2C(N)=O)nc1C`, the Potency in assay [1] is 3.72 µM (active); in assay [5], 16.6 µM (active); in assay [3], 18.6 µM (active); in assay [4], 20.9 µM (active).
With `C[C@@H]1CC[C@@]2(OC1)OC1CC3C4CC=C5CC(O)CCC5(C)C4CCC3(C)C1[C@@H]2C` (some centres not stated), the Potency entry in assay [1] and in assay [2] was “inactive” throughout.
In the case of `CC/C(=C(/c1ccc(O)cc1)c1ccc(OCCNC)cc1)c1ccccc1`, the Potency was 8.33 µM (active) in assay [1]; 23.5 µM (active) in assay [5]; 9.34 µM (active) in assay [2]; 13.2 µM (active) in assay [3]; 13.2 µM (active) in assay [4].
